From PubChem
This is a sample that favours compounds with a hit; in the whole collection about 7.4% have one here.
Rab9 prom act – qHTS Assay for Rab9 Promoter Activators. Potency, µM (series often up to 9.22 µM), without a hit: at the top dose activation, negative = inhibition, actives largely listed as activators. 2.8% of 320,000 active. AID 485297, 2010. Huh7 Rab9 promoter-luciferase reporter, luminescence, 24 h; also: % of control where 0% means no effect; nearly all actives have a fitted effect of over 60% in size
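Cell-based reporter: Huh7 stable for Rab9 promoter-driven luciferase, plated in reduced-serum medium with 10% FBS at 1500 cells/well, compound-treated 24 h at 37 °C, luminescence read after 10 min reagent.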
NPC1 promoter act – qHTS Assay for NPC1 Promoter Activators; Huh7 NPC1 promoter luciferase reporter, 24 h; Potency, µM (doses to about 9.22 µM), for the others: top-dose activation, hits mostly activators; 2.4% of 320,000 active; AID 485313, 2010; also: % of control where 0% means no effect; nearly all actives have a fitted effect of over 60% in size
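Huh7 reporter cells (NPC1 promoter driving luciferase) are dosed with compound for 24 h at 37 °C, 5% CO2; luciferase detection reagent is then added and luminescence measured after 10 min at ambient temperature.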
p53 reactivator – qHTS assay for re-activators of p53 using a Luc reporter; H1299 p53-A138V BP100-luciferase reporter, luminescence, 24 h; Potency, µM (series often up to 92.2 µM), without a hit: top-dose activity change, positive = activation, hits mostly activators; 0.063% of 320,000 active; also: % of control where 0% means no effect; nearly all actives have a fitted effect of over 45% in size
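p53-null H1299 cells stably carrying temperature-sensitive p53-A138V and a BP100-luciferase reporter were pinned with compounds (4-point, 1:5 series) and held 24 hrs at 37 deg C. Luminescence was read 10 min after detection reagent.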
SMN2 splice enh – qHTS Assay for Enhancers of SMN2 Splice Variant Expression. HEK293 SMN2-luciferase splicing reporter, luminescence, 30-36 h. Potency, µM (top dose mostly 46.1 µM), without a hit: top-dose activity change, positive = activation, most hits filed as activators. 2.8% of 210,000 active. AID 1458, 2008; also: % of control where 0% means no effect; nearly all actives have a fitted effect of over 55% in size
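HEK293 cells carry an SMN2 minigene-luciferase reporter in which exon 7 inclusion puts luciferase in frame. Cells were seeded at 2000 cells/well, attached for 10-12 hours, then exposed to compounds for 30-36 hours at 37C before ONE-Glo luminescence.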
ELG1 genotoxic – qHTS screen for small molecules that induce genotoxicity in human embryonic kidney (HEK293T) cells expressing luciferase-tagged ELG1. HEK293T ELG1-luciferase reporter, luminescence, 16 h. Potency, µM (series often up to 46 µM), for inactives: top-dose activity change, positive = activation, most hits filed as activators. 1.3% of 330,000 active; also: % of control where 0% means no effect; nearly all actives have a fitted effect of over 60% in size
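HEK293T cells expressing luciferase-tagged ELG1 were treated with compound or DMSO for 16 hr at 37°C. Luciferase activity was then read after 30 min with ONE-Glo at room temperature; rising signal flags genetic stress.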
FLuc modulator – qHTS profiling assay for firefly luciferase inhibitor/activator using purifed enzyme and Km concentrations of substrates (counterscreen for miR-21 project); Luciferin 4-monooxygenase (Photinus pyralis), P08659; purified FLuc, Km substrates, luminescence inhibition; 6.9% of 360,000 active; AID 588342, 2011; Potency, µM (series often up to 57.5 µM), without a hit: at the top dose activity change, negative = inhibition, usual class: inhibitors;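 also: plate controls were vehicle for no effect and reference inhibitor for full effect; nearly all actives have a fitted effect of over 55% in size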
Target sequence (P08659 whole entry, looked up): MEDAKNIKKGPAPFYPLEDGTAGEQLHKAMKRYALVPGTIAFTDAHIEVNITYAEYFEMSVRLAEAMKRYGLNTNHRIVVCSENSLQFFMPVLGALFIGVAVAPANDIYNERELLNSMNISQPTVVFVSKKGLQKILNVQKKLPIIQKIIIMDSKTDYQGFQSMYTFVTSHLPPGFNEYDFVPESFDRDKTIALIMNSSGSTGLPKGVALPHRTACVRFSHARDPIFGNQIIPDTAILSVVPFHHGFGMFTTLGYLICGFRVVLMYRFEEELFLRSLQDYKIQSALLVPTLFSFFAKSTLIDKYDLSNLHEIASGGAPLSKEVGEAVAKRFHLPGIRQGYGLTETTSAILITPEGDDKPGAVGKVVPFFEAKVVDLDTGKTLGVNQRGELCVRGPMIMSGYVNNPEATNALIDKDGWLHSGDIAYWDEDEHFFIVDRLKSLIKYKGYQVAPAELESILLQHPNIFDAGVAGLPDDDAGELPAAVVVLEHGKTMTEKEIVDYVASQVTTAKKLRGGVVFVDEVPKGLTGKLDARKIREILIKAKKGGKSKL
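Purified P. pyralis luciferase, 10 nM final, with Km-level 10 uM D-luciferin and 10 uM ATP in 50 mM Tris acetate pH 7.5, 10 mM Mg acetate, 0.01% Tween-20, 0.05% BSA; 6-point qHTS titration about 60 µM downward; luminescence read.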
An asterisk follows results filed as active; u = inconclusive; x = no result shown; [ ] = dose if it differs, or a comment. Calls follow the shape of the dose curve; as a rule, active = well fitted curve in the direction sought with a large enough effect; inconclusive = small, poorly fitted or top-dose-only effect, or another doubt; inactive = no such curve, though single readings can be large; an effect the other way counts as inactive or inconclusive. Potency is read from the fitted curve at half-maximal effect.

SMILES | Rab9 prom act | NPC1 promoter act | p53 reactivator | SMN2 splice enh | ELG1 genotoxic | FLuc modulator
CC(NC(=O)c1cnc2ccccc2n1)c1ccccc1 (stereo not given) | -4.6% | 3.9% | 10.1% | x | 1.1% | u
Cc1ccccc1/C=N/Nc1nc2ccccc2[nH]1 | 3.55µM* | u | 0.3% | x | -10.2% | 10.7µM*
COc1ccc(-n2nc(C(=O)NCC(=O)N3CCC(C)CC3)c3ccccc3c2=O)cc1Cl | 20.9% | 24.4% | u | x | -6.6% | 1.9µM*
COc1cccc(CSc2nc3ccncc3n2CC(=O)Nc2ccc(OC)c(OC)c2OC)c1 | x | x | x | u | x | 15.1µM*
Cc1cc(C(=O)CCl)c(C)n1Cc1ccco1 | -11.7% | -7.4% | -11.6% | 11.2% | -16.5% | u
CCOc1ccc(NC(=S)NC(=O)c2c(Br)cnn2C)c([N+](=O)[O-])c1 | 16.8% | 8.4% | 15.2% | 2.6% | 1.9% | 6.01µM*
Cc1ccc(C(=O)Nc2ccc(-c3csc(C)n3)cc2)cc1 | u | 2.24µM* | 22.9% | 140.2% | u | u
Cc1ccc(CNC(=O)c2cc(=O)c3cc(C)cc(C)c3o2)cc1 | x | x | x | 13.5% | x | -4.6%
CS(=O)(=O)Oc1ccc2c(c1)O/C(=C\c1cccc([N+](=O)[O-])c1)C2=O | -1.3% | 2.9% | 5.0% | x | -1.0% | -3.5%
C(=Nc1cnc2ccccc2c1)c1ccc2ccccc2n1 | x | x | x | -2.7%[9.22 µM] | x | x
Cc1cccc(-n2ncc3c(Nc4ccc(F)cc4)ncnc32)c1 | 2.51µM* | u | -3.3% | 11.2µM* | 14.6µM* | u
CC(C)c1ccc(NC(=O)Cn2cc(S(=O)(=O)N3CCN(c4ccccc4F)CC3)c3ccccc3c2=O)cc1 | x | x | x | -3.9% | x | -0.7%
Cn1cccc1/C=N/n1cnnc1 | -4.3% | -0.1% | 0.2% | 22.4µM* | -0.9% | 0.3%
C=CCOC(=O)NC(c1ccc(F)c(F)c1)C(C(C)=O)C(=O)OC (stereo not given) | x | x | x | -4.6% | x | x
O=C(Nc1ccc(NC(=O)c2cccs2)cc1)c1ccccc1 | 3.98µM* | u | 13.2% | x | u | -9.5%
CC(=O)Oc1ccc(C(=O)Nc2cc(C)on2)cc1 | u | u | x | x | u | 15.1µM*
Cc1ccc(Nc2nc(CSc3nnnn3C)cs2)cc1 | 2.82µM* | 3.55µM* | u | 11.2µM* | u | 3.38µM*
COc1ccc(C(=O)Nc2cc(C)on2)cc1 | 1.78µM* | 2µM* | 11.7% | 12.6µM* | u | 6.75µM*
O=C(Nc1ccc(N2CCOCC2)nc1)c1cccs1 | 2.51µM* | u | 15.4% | 11.2µM* | 16.4% | u
CC(C)NC(=O)c1ccccc1NC(=O)C1CCCO1 (stereo not given) | 1.5% | 0.8% | 1.2% | 2.1% | -2.3% | -0.5%
CCOc1ccccc1C1CC(=O)NC(C)=C1C(=O)OC1CCCCCC1 (stereo not given) | x | x | x | -35.8% | x | -18.0%
Cc1[nH]c2ccccc2c1/C=N/Nc1nc2ccccc2[nH]1 | 18.3% | u | u | x | u | 4.26µM*
O=C1C2C3C=CC(CC3)C2C(=O)N1/N=C/c1ccc(O)cc1 (stereo not given) | 25.5% | u | 20.1% | 2.5% | u | 15.1µM*
Cc1cc(C(=O)COC(=O)c2ccccc2NCCO)c(C)n1CC1CCCO1 (stereo not given) | u | u | 14.5% | x | u | 1.51µM*
Cc1ccc(N=Cc2cc(C)n(C3CCCC3)c2C)cc1 | -5.7% | 6.2% | 6.7% | 11.3% | -0.1% | 10.7µM*
SMILES | Rab9 prom act | NPC1 promoter act | p53 reactivator | SMN2 splice enh | ELG1 genotoxic | FLuc modulator
COc1ccc(NC(=O)CSc2nc(N)c3cc4c(nc3n2)CCCC4)c(OC)c1 | 1.7% | 15.5% | u | 9.2% | 4.0% | 12µM*
CCOC(=O)c1ccc(NC(=O)C2CCCO2)cc1 (stereo not given) | 6.31µM* | u | u | 42.8% | 27.0% | u
C/C(N)=C(/C#N)C(=O)CSc1nnc(Nc2c(C)cccc2C)s1 | -3.2% | -6.2% | -0.8% | 1.4% | -0.4% | 0.3%
Cc1ccc(-n2ncc3c(NCCCN4CCOCC4)ncnc32)cc1Cl | x | x | x | x | x | 9.53µM*
CN(C)CCNc1nc2c(c(=O)n(C)c(=O)n2C)n1C | x | x | x | -2.9%[9.22 µM] | x | x
Cc1c(NC(=O)CSc2nc(N)cc(N)n2)c(=O)n(-c2ccccc2)n1C | 2.9% | -1.1% | 16.3% | x | 0.8% | 0.3%
O=C(OCc1nc2ccccc2s1)c1ccc(Br)o1 | -0.1% | -4.7% | 7.6% | 19.0% | 14.0% | u
COc1ccc(-c2cc(C(=O)NCC3CCCO3)c3ccccc3n2)cc1 (stereo not given) | 17.3% | 13.5% | 1.4% | 7.1% | -5.7% | 12µM*
O=C(NCc1ccco1)c1cc2ccccc2o1 | 1.5% | 11.1% | 12.1% | 8.7% | 7.8% | u
COC(=O)c1c(OC)cc2c(c1C)Oc1c(Cl)c(OC(C)=O)c(Cl)c(C)c1C(=O)O2 | x | x | x | 5.8% | x | x
Cc1ccc(-n2ncc3c(Nc4ccccc4C)ncnc32)cc1 | x | x | x | x | x | 3.38µM*
Cc1cc(NC(=O)c2ccc(NC(=O)C(C)C)cc2)no1 | u | 14.2% | 19.9% | 5.8% | u | u
COc1ccc(CCNC(=O)Cn2c(C)c3cnn(-c4ccccc4)c(=O)c3c2C)cc1OC | x | x | x | -5.5% | x | -0.7%
COc1ccc(NC(=S)Nc2ncccc2C)c(OC)c1 | u | u | 11.4% | u | 11.8% | 9.53µM*
CCN(CC(=O)Nc1ccc(OC)cc1)C(=O)Cc1coc2cc(C)c(C)cc12 | -8.4% | -0.9% | -6.4% | x | -2.1% | 0.9%
CCn1cnc2cc(NC(=O)c3cccs3)ccc21 | 2.24µM* | 3.55µM* | 6.6% | 12.6µM* | u | 15.1µM*
NC1=NC(=O)/C(=C\c2ccco2)S1 | 0.1% | -3.1% | 5.7% | x | 1.8% | 16.9µM*
CC12CCC(=O)N1C(C(=O)Nc1ccccc1N1CCCCC1)CS2 (stereo not given) | -0.9% | -2.3% | -11.4% | x | -4.7% | 1.3%
Cc1cc2ncc(Cl)nc2cc1C | -1.1% | 0.1% | 6.0% | -15.6% | 0.9% | u
COc1ccc2c(c1)c(=O)c(C(=O)c1ccc(Cl)cc1)cn2CC(=O)Nc1ccc2c(c1)OCCO2 | x | x | x | -5.4% | x | 2.1%
COc1ccc2nc(NC(=O)C3COc4ccccc4O3)sc2c1 (stereo not given) | 3.16µM* | 1.58µM* | u | 12.6µM* | u | 3.01µM*
CNC(=S)N1CCN(c2nc(-c3ccc(Cl)cc3)cs2)CC1 | -0.7% | -5.9% | x | x | 4.1% | u
